These results are taken from PubChem BioAssay (Tox21).

Results filed as inconclusive are left out. A number with no mark means an inactive call. Calls of active or inactive are those of the source. Unless noted, calls follow the shape of the dose curve; as a rule, active = well fitted curve in the direction sought with a large enough effect in the repeat runs; inconclusive = weak or mixed curves; inactive = no such curve, though single readings can be large; an effect the other way counts as inactive or inconclusive.

A short description of assay [1]: qHTS assay to identify small molecule antagonists of the retinoid acid receptor (RAR) signaling pathway - cell viability counter screen (AID 1159551). Also: nearly all actives have a fitted effect of over 35% in size. The gist of the method:
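Cytotoxicity counter screen: ATP content quantified by CellTiter-Glo luminescence in C3RL4 cells treated 6 hr at 37 C with compound and retinol (1 uM final). Cells plated at 1,000/well and cultured overnight before dosing.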
In general terms: Quantitative high-throughput screening tests each substance at several concentrations.

The nature of assay [2]: qHTS assay to identify small molecule antagonists of the retinoic acid receptor (RAR) signaling pathway (AID 1159552; also: nearly all actives have a fitted effect of over 50% in size). The gist of the method:
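Retinol signaling pathway inhibitors screened in C3RL4 RARE-luciferase reporter cells seeded overnight at 37 C, then compounds added with 1 uM (final) retinol as pathway substrate. After 6 hr at 37 C, luciferase luminescence read after 30 min at room temperature.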

Assay [3] in a line: qHTS assay to identify small molecule agonists of the retinoic acid receptor (RAR) signaling pathway (AID 1159553). Also: potency is read from the fitted curve at half-maximal effect. The gist of the method:
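Luminescence was measured 30 min after luciferase reagent addition at room temperature. Before that, C3RL4 reporter cells (1,000 per well, plated overnight) were treated with compound for 6 hr at 37 C and 5% CO2.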

Assay [4] in a line: qHTS assay to identify small molecule antagonists of the estrogen related receptor (ERR) signaling pathway - cell viability counter screen (AID 1224818). Also: series mostly up to about 46 µM. The gist of the method:
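Cytotoxicity counter screen: fluorescence from CellTiter-Fluor, added after 17.5 h compound exposure at 37 C and read 30 min later. ERR cell line seeded at 2,000 cells/well, preincubated 6 h before dosing.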

Assay [5] can be described thus: qHTS assay to identify small molecule antagonists of the estrogen related receptor (ERR) signaling pathway (AID 1224819;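 also: luminescence from an ERR-driven luciferase reporter measured with One-Glo reagent; series mostly up to about 46 µM; nearly all actives have a fitted effect of over 50% in size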). The gist of the method:
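LOPAC library screened for antagonism as reduced One-Glo luminescence in ERR reporter cells (2,000/well). Compounds were added after 6 h pre-incubation and left 18 h at 37C; reading followed a 30 min room-temperature reagent step.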

Assay [6] is described as follows: qHTS assay to identify small molecule agonists of the estrogen related receptor (ERR) signaling pathway (AID 1224820). The gist of the method: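 Luminescence readout (One-Glo, 30 min RT) from NTP-supplied ERR cell line exposed to compounds for 18 h at 37 C. Cells seeded 2,000 per well and pre-incubated 6 h before pin-tool compound transfer.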
A short description of assay [7]: qHTS assay to identify small molecule agonists of the estrogen related receptor signaling pathway with the pleiotropic PPARgamma coactivator (PGC) (AID 1224823). The gist of the method:
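Luminescence readout (One-Glo, 30 min RT) from PGC/ERR cell line treated 18 h at 37 C with pin-tool-delivered DMSO compound solutions; cells plated 6 h before dosing. Quantitative HTS format.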

In assay [8] the target is Luciferin 4-monooxygenase (Photinus pyralis) (UniProt P08659). The assay is described as follows: qHTS assay to identify small molecule inhibitors of firefly luciferase (AID 1224835). Also: nearly all actives have a fitted effect of over 25% in size. Also: potency is read from the fitted curve at half-maximal effect. As to activity change, negative = inhibition: series mostly up to about 120 µM. The gist of the method: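 Inhibition of purified Photinus luciferase is measured by luminescence. Substrate levels (D-luciferin, ATP) sit at their KM values. Each compound is tested in a concentration series.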

A short description of assay [9]: qHTS assay to identify small molecule agonists of the constitutive androstane receptor (CAR) signaling pathway - cell viability counter screen (AID 1224836). Also: series mostly up to about 92 µM; nearly all actives have a fitted effect of over 45% in size. The gist of the method:
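HepG2 cells stably carrying hCAR and a CYP2B6-2.2kb reporter; 15-concentration compounds plus PK11195 (final 0.75 uM), 23 hr at 37 C/5% CO2. Viability read by CellTiter-Fluor fluorescence.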

The nature of assay [10]: qHTS assay to identify small molecule antagonists of the constitutive androstane receptor (CAR) signaling pathway - cell viability counter screen (AID 1224837). Also: series mostly up to about 92 µM; nearly all actives have a fitted effect of over 45% in size. The gist of the method:
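Cytotoxicity counter-screen: CellTiter-Fluor fluorescence after 23 h compound exposure (15-point qHTS) in double-stable HepG2-CYP2B6-hCAR cells, with 50 nM CITCO added.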

Assay [11] has as its target Nuclear receptor subfamily 1 group I member 3 (Homo sapiens) (UniProt Q14994). The assay is described as follows: qHTS assay to identify small molecule antagonists of the constitutive androstane receptor (CAR) signaling pathway (AID 1224838).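 Also: HepG2 cells stably expressing hCAR with CYP2B6 luciferase reporter stimulated by CITCO; nearly all actives have a fitted effect of over 40% in size.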 The gist of the method:
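Antagonism measured as luciferase signal (ONE-Glo, 30 min, room temperature) in CAR-stimulated cells: HepG2-CYP2B6-hCAR double-stable line exposed 24 hr at 37 C to compound in a 15-point series plus 50 nM CITCO.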

The target is the same in assay [12]. The assay is described as follows: qHTS assay to identify small molecule agonists of the constitutive androstane receptor (CAR) signaling pathway (AID 1224839). Also: nearly all actives have a fitted effect of over 15% in size. Also: potency is read from the fitted curve at half-maximal effect.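 As to activation: HepG2 cells stably carrying human CAR and a CYP2B6 luciferase reporter; series mostly up to about 92 µM.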 The gist of the method:
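HepG2 cells stably co-transfected with hCAR and a CYP2B6-2.2kb luciferase reporter; compounds at 15 concentrations with 0.75 uM PK11195 present. After 24 hr at 37 C, luciferase read by ONE-Glo luminescence.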

Assay [13] can be described thus: qHTS assay to identify small molecule agonists of the estrogen related receptor signaling pathway with the pleiotropic PPARgamma coactivator (PGC) from Tox21 10K library (AID 1224842). Also: nearly all actives have a fitted effect of over 15% in size. The gist of the method:
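Luminescence from One-Glo (30 min, room temperature) measured after PGC/ERR cells had 18 h at 37 C with pinned compound (23 nL in DMSO). Cells had been seeded at 2,000 per well and pre-incubated 6 h.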

The nature of assay [14]: qHTS assay to identify small molecule antagonists of the estrogen related receptor (ERR) signaling pathway from Tox21 library - cell viability counter screen (AID 1224834). Also: nearly all actives have a fitted effect of over 30% in size. Also: potency is read from the fitted curve at half-maximal effect. The gist of the method:
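CellTiter-Fluor fluorescence, read after 30 min at 37 C, measures viability of ERR cells. Cells plated at 2,000/well and incubated 6 h before pin-tool compound addition, then exposed 17.5 hours at 37 C.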

Assay [15] can be described thus: qHTS assay to identify small molecule antagonists of the estrogen related receptor signaling pathway with the pleiotropic PPARgamma coactivator (PGC) from Tox21 10K library - cell viability counter screen (AID 1224840; active = well fitted cell-killing curve with a large enough effect in the repeat runs, not every such curve was filed as active; also: nearly all actives have a fitted effect of over 40% in size). The gist of the method: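 Counter-screen for cytotoxicity: after 17.5 h compound exposure at 37 C, CellTiter-Fluor reagent added to PGC/ERR cells for 30 min and fluorescence read. Cells were seeded at 2,000 per well 6 h before dosing.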

For assay [16], the target named is Thyrotropin receptor (Homo sapiens) (UniProt P16473). Kind of assay: qHTS assay to identify small molecule agonists of the thyroid stimulating hormone receptor (TSHR) signaling pathway (AID 1224843; calls by dose curve; also: nearly all actives have a fitted effect of over 45% in size). The gist of the method:
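A cell-based cAMP HTRF format was run in TSHR-transfected HEK293 cells, 800 per well. Treatment: 30 min, room temperature. Detection: 1 h with labelled cAMP and anti-cAMP cryptate. Concentration-response over 15 points, three replicates.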

A short description of assay [17]: qHTS assay to identify small molecule agonists of the hypoxia (HIF-1) signaling pathway - cell viability counter screen (AID 1224844; calls by dose curve; also: nearly all actives have a fitted effect of over 50% in size; also: potency is read from the fitted curve at half-maximal effect). The gist of the method:
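Cytotoxicity measured by CellTiter-Glo ATP luminescence in the wells also read for beta-lactamase signal. Cells were HRE-bla ME-180 (2,000/well, 0.5% dialyzed FBS), exposed to compounds for 17 h at 37C.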

Assay [18] relates to estrogen-related receptor alpha (ERRalpha) with PGC-1alpha coactivator, human. The assay is described as follows: qHTS assay to identify small molecule antagonists of the estrogen related receptor signaling pathway with the pleiotropic PPARgamma coactivator (PGC) (AID 1224821; calls by dose curve;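 also: series mostly up to about 46 µM; lower luminescence signal means antagonism of PGC/ERR signalling; nearly all actives have a fitted effect of over 50% in size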). The gist of the method:
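PGC/ERR reporter cells; 6 h pre-incubation 37 C/5% CO2; pin-tool compound in DMSO, 18 h 37 C; One-Glo added, 30 min RT; luminescence read. qHTS antagonist mode.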

Assay [19] can be described thus: qHTS assay to identify small molecule antagonists of the estrogen related receptor signaling pathway with the pleiotropic PPARgamma coactivator (PGC) cell viability counter screen (AID 1224822; also: series mostly up to about 46 µM). The gist of the method: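 Viability counter-screen read by fluorescence intensity after 30 min with CellTiter-Fluor at 37 C; PGC/ERR reporter cells were exposed to compounds for 17.5 h at 37 C following a 6 h preincubation.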

The nature of assay [20]: qHTS assay to identify small molecule antagonists of the estrogen related receptor signaling pathway with the pleiotropic PPARgamma coactivator (PGC) from Tox21 10K library (AID 1224841; call rule not given here). The gist of the method:
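Luminescence (One-Glo, 30 min at room temperature) after 18 h compound treatment at 37 C of PGC/ERR reporter cells plated at 2,000 cells/well and settled 6 h beforehand.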
% is scaled to controls: 0 for no effect and ±100 for the full control effect.

Sequence of Nuclear receptor subfamily 1 group I member 3 (Homo sapiens) (Q14994 whole entry, looked up): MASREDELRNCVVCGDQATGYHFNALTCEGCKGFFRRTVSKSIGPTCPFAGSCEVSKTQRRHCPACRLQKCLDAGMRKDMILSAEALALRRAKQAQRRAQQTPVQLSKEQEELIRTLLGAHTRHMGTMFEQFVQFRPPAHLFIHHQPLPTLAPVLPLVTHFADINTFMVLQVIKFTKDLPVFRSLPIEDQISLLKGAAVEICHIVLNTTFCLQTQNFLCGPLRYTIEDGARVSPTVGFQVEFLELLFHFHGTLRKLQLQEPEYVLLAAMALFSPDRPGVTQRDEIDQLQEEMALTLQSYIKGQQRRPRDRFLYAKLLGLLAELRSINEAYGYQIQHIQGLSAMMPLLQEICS
Sequence of Luciferin 4-monooxygenase (Photinus pyralis) (P08659 whole entry, looked up): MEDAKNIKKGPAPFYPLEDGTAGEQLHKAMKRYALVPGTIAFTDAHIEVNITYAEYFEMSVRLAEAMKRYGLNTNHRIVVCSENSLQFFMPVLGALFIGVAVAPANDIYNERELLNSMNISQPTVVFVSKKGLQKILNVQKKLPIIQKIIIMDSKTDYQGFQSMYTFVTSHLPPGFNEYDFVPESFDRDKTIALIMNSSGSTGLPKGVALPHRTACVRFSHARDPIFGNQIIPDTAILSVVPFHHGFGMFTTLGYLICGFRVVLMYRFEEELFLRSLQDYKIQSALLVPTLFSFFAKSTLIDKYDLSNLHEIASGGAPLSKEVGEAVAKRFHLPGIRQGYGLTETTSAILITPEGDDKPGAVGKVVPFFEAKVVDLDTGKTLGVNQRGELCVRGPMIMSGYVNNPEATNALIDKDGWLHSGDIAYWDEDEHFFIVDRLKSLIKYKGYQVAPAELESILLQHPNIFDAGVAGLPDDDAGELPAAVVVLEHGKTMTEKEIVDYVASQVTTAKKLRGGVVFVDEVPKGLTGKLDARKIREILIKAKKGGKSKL
Sequence of Thyrotropin receptor (Homo sapiens) (P16473 whole entry, looked up): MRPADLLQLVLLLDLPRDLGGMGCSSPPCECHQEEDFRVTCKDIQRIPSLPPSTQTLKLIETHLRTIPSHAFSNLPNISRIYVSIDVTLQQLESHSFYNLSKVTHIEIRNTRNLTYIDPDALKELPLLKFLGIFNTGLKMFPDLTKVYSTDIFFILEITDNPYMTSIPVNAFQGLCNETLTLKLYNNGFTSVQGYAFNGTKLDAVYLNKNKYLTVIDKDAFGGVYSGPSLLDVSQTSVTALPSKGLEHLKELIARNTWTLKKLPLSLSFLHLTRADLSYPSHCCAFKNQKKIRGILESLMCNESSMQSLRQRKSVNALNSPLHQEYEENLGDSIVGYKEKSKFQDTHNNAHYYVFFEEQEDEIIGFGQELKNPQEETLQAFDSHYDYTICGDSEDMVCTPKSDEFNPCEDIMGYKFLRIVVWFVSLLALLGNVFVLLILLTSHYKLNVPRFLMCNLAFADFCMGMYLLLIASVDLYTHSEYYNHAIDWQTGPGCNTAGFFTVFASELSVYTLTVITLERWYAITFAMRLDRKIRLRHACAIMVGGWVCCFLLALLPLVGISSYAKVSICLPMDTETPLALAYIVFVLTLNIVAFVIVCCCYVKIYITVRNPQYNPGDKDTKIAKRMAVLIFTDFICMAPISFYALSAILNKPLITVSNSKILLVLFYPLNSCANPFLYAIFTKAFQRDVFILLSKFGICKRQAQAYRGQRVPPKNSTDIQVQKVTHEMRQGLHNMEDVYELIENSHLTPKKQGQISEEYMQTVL

For the molecule `S=c1[nH]c2ccccc2s1`, the Potency entry in assay [1], in assay [2], in assay [4], in assay [5], in assay [9] and in assay [10] was “inactive” throughout. Besides, the Potency entry in assay [11] and in assay [13] was “inactive” each time. The Potency in assay [3] was 8.63 µM (active); in assay [8] it was 39.9 µM (active); in assay [12] it was 54.5 µM (active). The molecule was called inactive in assay [6] and in assay [7].
Consider `Cc1c(C)c2c(c(C)c1OC(=O)CCC(=O)O)CC[C@@](C)(CCC[C@H](C)CCC[C@H](C)CCCC(C)C)O2`, for which the Potency entry in [1], in assay [2], in assay [3], in assay [14], in assay [8] and in assay [9] was “inactive” throughout. The Potency entry in assay [10], in assay [11], in [12], in assay [15], in assay [13] and in [16] was “inactive” in each case. In addition, in [17], the Potency was 1.4 µM (active).
With `Clc1ccc2nsnc2c1NC1=NCCN1`, the Potency result in assay [1], in assay [2], in assay [3], in [4], in assay [5] and in [18] was “inactive” each time. For the same molecule, the Potency result in assay [19], in [14], in [8], in [9], in assay [10] and in assay [12] was “inactive” each time. The Potency entry in assay [15], in assay [20], in assay [13], in assay [16] and in [17] was “inactive” in each case. The molecule was classed as inactive in assay [6] and in assay [7].
As to `O=[N+]([O-])c1ccccc1Nc1ccccc1`, the Potency entry in assay [1], in assay [2], in [3], in assay [8], in [9] and in [10] was “inactive” in each case. The Potency result in assay [11], in assay [15], in assay [16] and in assay [17] was “inactive” in each case.
For `CCCCCOC(=O)CCCC`, the Potency result in assay [1], in [2], in assay [3], in [14], in assay [8] and in [9] was “inactive” each time. Further, the Potency entry in [10], in [15], in assay [16] and in assay [17] was “inactive” each time.
As for `OCCCCCCCCCCCCBr`, the Potency result in [1], in [2], in assay [3], in assay [8], in assay [9] and in [10] was “inactive” each time. Further, the Potency entry in assay [11] and in assay [16] was “inactive” in each case. For the same molecule, the Potency in assay [17] was 44.3 µM (active).
Take `O=C(OC[C@H]1O[C@@H](OC(=O)c2cc(O)c(O)c(OC(=O)c3cc(O)c(O)c(O)c3)c2)[C@H](OC(=O)c2cc(O)c(O)c(OC(=O)c3cc(O)c(O)c(O)c3)c2)[C@@H](OC(=O)c2cc(O)c(O)c(OC(=O)c3cc(O)c(O)c(O)c3)c2)[C@@H]1OC(=O)c1cc(O)c(O)c(OC(=O)c2cc(O)c(O)c(O)c2)c1)c1cc(O)c(O)c(OC(=O)c2cc(O)c(O)c(O)c2)c1`: the activity change, negative = cytotoxicity was -3.41% [at 19 µM] in assay [1] and -0.825% [at 15.8 µM] in assay [17]. Moreover, the activity, negative = inhibition was 22.4% [at 19 µM] in assay [2], -0.544% [at 19 µM] in assay [11] and -8.46% [at 19 µM] in assay [20]. Also, the Potency result in assay [3] was “inactive”. Moreover, in assay [14], the Potency was 16.5 µM (active). Moreover, the activity change, negative = inhibition in assay [8] is -18.6% [at 23.6 µM]. Also, in assay [9], the viability change, negative = cytotoxic was -11.1% [at 19 µM]. In addition, the activation in [12] was -3.23% [at 19 µM].
As for `Cc1ccc2oc(CN(Cc3ccccc3)C(=O)Nc3c(F)cc(F)cc3F)c(-c3ccc(Cl)cc3)c2c1`, the Potency result in [1], in assay [2], in [3], in [8], in assay [9] and in assay [10] was “inactive” in each case. Moreover, the Potency entry in [15], in [13], in [16] and in assay [17] was “inactive” in each case.
